# Laboratory results published in PubChem BioAssay.
# Several values for one entry are separate records, joined by “and”; a condition that tells them apart may be missing. Equal values may be shown once. For part of these data: Results with a measured potency or affinity are listed apart. Activity calls are given as the source filed them. Unless noted, how the calls were made is not given here.
# How the values were obtained:
# [1] = blockers of polyQ-driven CASP3 activation – cell-based (AID 1583); conditions: polyglutamine-induced caspase-3 activation, cell assay; stronger effect = higher value;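 tested at 10 µM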
# [2] = yeast 75Q aggregation reduction – 75Q-TubU reporter (AID 1593); conditions: Yeast 75Q polyglutamine aggregation reporter
# [3] = restoration of touch response, mutant HTT neurons – whole organism, C. elegans mechanosensory neurons, N-terminal huntingtin (AID 1599); conditions: C. elegans polyQ-huntingtin mechanosensory neurons, stronger effect = higher value
# [4] = blockers of cytochrome c efflux from mitochondria – biochemical, purified mitochondria (AID 1603); conditions: stronger effect = lower value;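 further: mouse liver mitochondria challenged with calcium chloride; signal normalized to the plate average as 100%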
# [5] = polyglutamine aggregate formation blockers (AID 1604); conditions: polyglutamine-induced protein aggregation inhibition assay; stronger effect = higher value; tested at 2.5 µM
# [6] = glutamate transport activators, MN-1 cells, MN-1 cell line (AID 1612); conditions: MN-1 motor neuron cells, stronger effect = higher value;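 further: tested at 1 µM final; 0% = mean of DMSO vehicle wells on each plate; positive means more glutamate uptake than control and negative means less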
# [7] = 75Q-TubH aggregate inhibition, S. cerevisiae, yeast (AID 1616); conditions: S. cerevisiae 75Q-TubH polyglutamine aggregation suppression; stronger effect = higher value
# [8] = compounds altering viability of human ES cells (AID 493140); conditions: human embryonic stem cell survival screen; stronger effect = higher value;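 further: cells exposed to compounds for four days before counting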
# [9] = test system: Hepatitis C virus NS3 helicase; assay: blockers of NS3h binding to DNA – biochemical, fluorescence polarization, NIH Clinical Collection, primary screen (AID 743270); conditions: NS3 helicase binding to Cy5-dT15 DNA, stronger effect = higher value, concentration not given here
# [10] = target: Single-stranded DNA-binding protein (Escherichia coli (strain K12)) (UniProt P0AGE0); assay: SSB-ssDNA binding inhibitors – biochemical, fluorescence polarization, NIH Clinical Collection, counter-screen for HCV NS3 helicase inhibitor project (AID 743271; in the data active means inhibition above about 28%); conditions: E. coli SSB-DNA binding, stronger effect = higher value, concentration not given here
# [11] = compounds distorting NS3 helicase fluorescence signal – biochemical, NIH Clinical Collection, artefact control for HCV NS3 helicase inhibitor project (AID 743272); conditions: fluorescence interference counterscreen, HCV NS3 helicase assay; stronger effect = lower value;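 further: HCV NS3 helicase with a Cy5 labelled single stranded DNA probe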
# [12] = modulation of C. elegans fzo-1 (AID 1259413);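 further: fzo-1 mutant C. elegans worms in liquid wells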; conditions: C. elegans fzo-1 modulator screen, mean read-out; stronger effect = higher value
# [13] = blockers of cellular phospholipid synthesis – cell-based, LOPAC library, screen 4, primary screen (AID 1347384); conditions: animal cells, phospholipid biosynthesis inhibition screen; at 10 µM
# [14] = galactose survival enhancers in mitochondrial complex I cybrids – cell-based, galactose medium, ATP luminescence, primary screen (AID 1645843;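 active means z-score of at least 1.8 in each of two replicates, scored against plate mean and spread of sample wells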;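 further: positive z means more ATP and so rescue of galactose-driven cybrid death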); conditions: complex I mutant cybrid cells, 72 h, stronger effect = higher value
# F380Y/beta1 = assay: BK channel mutant inhibitors and activators – cell-based, U2OS BacMam, thallium flux, beta subunits, selectivity assay, profiling panel (AID 1259406;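 active means thallium flux through the channel raised or lowered by more than 3 SD from vehicle-only wells, actives on both sides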;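 further: initial slope of Thallos dye fluorescence rise after thallium is added; log ratio against the mean of 0.3% DMSO vehicle wells on the same plate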); conditions: U2OS BacMam BK variants, at 30 µM
# F380Y/beta4 = assay: as above; conditions: U2OS BacMam BK variants, at 30 µM
# R275C/beta4 = assay: as above; conditions: U2OS BacMam BK variants, at 30 µM
# R275C/Slo1WT/beta2 = assay: as above; conditions: U2OS BacMam BK variants, at 30 µM
# [15] = signal quenchers or enhancers, Cy5 substrate/SSB – biochemical, NIH Clinical Collection, E. coli SSB, artefact control for HCV NS3 helicase inhibitor project (AID 743268); conditions: Cy5-oligo bound E. coli SSB, fluorescence interference
SMILES,inhibition [1],score [2],rescue above control [3],cytochrome c release ratio [4],inhibition of aggregation [5],glutamate uptake change [6],aggregation suppression score [7],survival [8],inhibition [9],inhibition [10],fluorescence ratio [11],mean signal [12],outcome [13],z-score [14],log fold change Tl+ flux (F380Y/beta1),log fold change Tl+ flux (F380Y/beta4),log fold change Tl+ flux (R275C/beta4),log fold change Tl+ flux (R275C/Slo1WT/beta2),fluorescence ratio [15]
CCCCNC(=O)NS(=O)(=O)c1ccc(C)cc1,-1.59%,1.02,-3.14,0.7,52.6%,-18.9%,0.871,25.3 (inactive),-5.91% (inactive),1.05% (inactive),0.91 (inactive),261 (inactive),inactive,0.82 (inactive) and -0.58 (inactive) and 0.93 (inactive),0.0157 (inactive),0.00157 (inactive),-0.00534 (inactive),-0.00827 (inactive),–
CC(C)NCC(O)c1cc(O)cc(O)c1 (stereo not given),11.6%,1.21,-1.18,0.62,83.9%,-18.3%,1.15,10.4 (inactive),-5% (inactive),-4.29% (inactive),1.02 (inactive),261 (inactive),inactive,0.07 (inactive) and 1.61 (inactive),0.0393 (inactive),-0.0531 (inactive),0.0475 (inactive),0.0212 (inactive),1.05 (inactive)
O=C(CCCN1CC=C(n2c(=O)[nH]c3ccccc32)CC1)c1ccc(F)cc1,-1.81%,1.12,6.51,1.19,63.6%,4.12%,1.21,4.83 (inactive),-5.15% (inactive),-0.1% (inactive),1 (inactive),249 (inactive),–,-0.69 (inactive),-0.0432 (inactive),0.0551 (inactive),0.00129 (inactive),0.0371 (inactive),0.99 (inactive)
CN(C)CCC=C1c2ccccc2CCc2ccccc21,5.08%,0.94,17.6,1.57,70.5%,-1.53%,0.931,7.08 (inactive),-7.73% (inactive),-2% (inactive),0.92 (inactive),243 (inactive),inactive,-0.73 (inactive) and -1.31 (inactive),0.103 (inactive),0.189 (active),0.135 (active),0.00351 (inactive),0.94 (inactive)
NC(=O)N1c2ccccc2C=Cc2ccccc21,9.92%,1.24,-11.1,1.51,83.1%,-6.72%,1.82,26.6 (inactive),-3.18% (inactive),-3.53% (inactive),1.04 (inactive),259 (inactive),inactive,0.21 (inactive) and 0.34 (inactive) and 0.265 (inactive),-0.00275 (inactive),-0.00351 (inactive),-0.0824 (inactive),-0.0474 (inactive),1.03 (inactive)
CN(C)CCCN1c2ccccc2CCc2ccccc21,-29.3%,1.28,5.01,1.3,41%,5.43%,1.2,8.08 (inactive),–,–,–,235 (inactive),inactive,-0.9 (inactive) and -0.525 (inactive) and -0.59 (inactive),0.0217 (inactive),0.133 (active),0.109 (inactive),0.0178 (inactive),–
Cc1ccc(Cl)c(Nc2ccccc2C(=O)O)c1Cl,12.9%,0.67,16.6,1.42,46.5%,-15.8%,0.94,16.6 (inactive),0.45% (inactive),-0.48% (inactive),1 (inactive),249 (inactive),inactive,2.05 (inactive) and 0.72 (inactive),0.408 (active),0.386 (active),0.266 (active),0.0371 (inactive),0.6 (active)
Cc1ccc(S(=O)(=O)NC(=O)NN2CCCCCC2)cc1,-0.98%,1.2,1.05,1.07,69.7%,14.9%,0.918,3.17 (inactive),-2.27% (inactive),-2.76% (inactive),1 (inactive),286 (inactive),inactive,0.415 (inactive) and 0.635 (inactive) and 0.49 (inactive),0.00805 (inactive),-0.0504 (inactive),0.0645 (inactive),-0.0145 (inactive),1.04 (inactive)
Nc1nc(N)c2nc(-c3ccccc3)c(N)nc2n1,13.8%,1.58,4.34,0.47,52.6%,10.7%,1.34,18.2 (inactive),7.73% (inactive),7.91% (inactive),0.9 (inactive),245 (inactive),inactive,-0.725 (inactive) and 0.27 (inactive),-0.0403 (inactive),-0.00497 (inactive),-0.0731 (inactive),0.0101 (inactive),1.01 (inactive)
